Hits are enriched below; roughly 1.2% of the tested compounds scored in any of these assays.
RGS8-Gao = human RGS8-Galphao interaction regulation | multiplexed bead flow cytometry, RGS8-Galphao binding; actives lie on both sides | response (percent of control binding), % at 10 µM | 220,000 tested, 0.34% active | AID 1423; in the data active = response below about 60% or above about 140%; inactive = in between;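 note: Galphao activated as the GDP aluminium fluoride complex binding bead-coupled RGS8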
Target sequence (P09471 whole entry, looked up): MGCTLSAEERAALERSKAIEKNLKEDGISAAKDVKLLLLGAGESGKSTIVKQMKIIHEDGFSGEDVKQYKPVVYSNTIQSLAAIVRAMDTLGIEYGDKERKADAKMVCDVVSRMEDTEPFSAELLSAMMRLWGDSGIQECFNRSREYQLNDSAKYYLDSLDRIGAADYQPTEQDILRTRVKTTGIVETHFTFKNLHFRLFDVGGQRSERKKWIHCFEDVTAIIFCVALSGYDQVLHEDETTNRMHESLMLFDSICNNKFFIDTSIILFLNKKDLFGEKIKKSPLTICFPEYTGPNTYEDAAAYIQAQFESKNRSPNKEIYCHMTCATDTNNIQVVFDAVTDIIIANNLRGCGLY
RGS4-Gao reg = human RGS4-Galphao interaction regulation; P09471; Multiplexed bead flow cytometry, RGS4-Galphao binding; actives lie on both sides; binding response (% of control), % at 10 µM; 220,000 tested, 0.33% active; AID 1415; in the data active = binding response below about 49% or above about 150%; inactive = in between;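 note: fluorescent Galphao activated with aluminum fluoride binding bead-coupled RGS4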
RGS7-Gao = human RGS7-Galphao interaction regulation; P09471; Multiplexed bead flow cytometry, RGS7-Galphao binding; actives lie on both sides; binding response (% of control), % at 10 µM; 220,000 tested, 0.35% active; in the data active = binding response below about 49% or above about 150%; inconclusive = no clear call, values can overlap the other calls; inactive = in between;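 note: fluorescent Galphao held in activated GDP-AlF4 state binding bead-coupled RGS7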
RGS16-Gao HTS = regulators of human RGS16-Galphao interaction; O15492+P09471; bead-based flow cytometry RGS16-Galphao binding, fluorescence; actives lie on both sides; binding response (% of control), % at 10 µM; 220,000 tested, 0.38% active; AID 1441;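 note: Galphao activated by GDP with aluminum fluoride before binding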
Target sequence (O15492 whole entry, looked up): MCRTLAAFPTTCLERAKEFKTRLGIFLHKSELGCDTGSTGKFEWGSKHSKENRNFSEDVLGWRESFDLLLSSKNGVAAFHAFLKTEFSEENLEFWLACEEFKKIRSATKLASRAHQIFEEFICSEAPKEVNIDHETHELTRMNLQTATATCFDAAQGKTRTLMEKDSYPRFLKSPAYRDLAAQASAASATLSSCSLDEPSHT
Target sequence (P09471 whole entry, looked up): as the sequence (P09471 whole entry, looked up) above
Avidin bead fluor = avidin bead compound fluorescence profile; fluorescence (KMESF) at 10 µM; 220,000 tested, 0.38% active; Avidin beads, compound fluorescence 488/530 nm, flow cytometry; stronger effect = higher value; in the data active = fluorescence above about 47
GSH fluor = compound fluoresces at 488/530 nm on GSH beads | GSH beads flow cytometry, compound fluorescence 488/530 nm; stronger effect = higher value | 190,000 tested, 0.25% active | fluorescence (KMESF) at 10 µM; in the data active = fluorescence above about 89;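 note: glutathione beads carrying GST-tagged Bcl family fusion proteins plus one bare bead set; values are compound well signal with DMSO vehicle wells as background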
RGS-Gao = RGS4-Galphao interaction regulator (human); shares compounds with RGS16-Gao HTS; multiplexed bead flow cytometry, RGS–Galpha-o binding; RGS4–Galpha-o binding response, % at 10 µM; 1,600 tested, 99% active;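 note: fluorescently labeled Galpha-o bound to GDP with aluminium fluoride binding biotinylated RGS beads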
Biotin-avidin = counter-screen: compounds disrupting biotin binding to avidin beads; shares compounds with RGS16-Gao HTS; streptavidin beads, fluorescein-biotin binding, flow cytometry; inhibition, % at 10 µM; 1,700 tested, under 10 active; AID 1783;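 active = inhibition above 50%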;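 note: median green fluorescence of gated singlet beads compared with DMSO control wells; 0% = DMSO wells and 100% = complete loss of bead fluorescence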
RGS8-Gao single = RGS8-Galphao interaction regulation, single point confirmation. binding response (% of control), % at 10 µM. bead-based flow cytometry RGS8-Galphao binding, fluorescence; actives lie on both sides. 1,700 tested, 3% active. shares compounds with RGS16-Gao HTS. AID 1836; in the data active = binding response below about 72% or above about 130%; inactive = in between;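 note: Galphao activated as GDP AlF4 complex before binding bead RGS8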
RGS7-Gao confirm = RGS7-Galphao interaction regulation, single point confirmation | shares compounds with RGS16-Gao HTS | bead-based flow cytometry RGS7-Galphao binding; actives lie on both sides | response (percent of control binding), % at 10 µM | 1,700 tested, 7.8% active | AID 1837; in the data active = response below about 75% or above about 130%; inactive = in between;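 note: fluorescent Galphao activated with GDP and aluminum fluoride binding bead-coupled RGS7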
RGS16-Gao conf = RGS16-Galphao interaction regulation, single point confirmation; shares compounds with RGS16-Gao HTS; bead-based flow cytometry, RGS16-Galphao binding; actives lie on both sides; response (% of control binding), % at 10 µM; 1,700 tested, 4% active; AID 1838; in the data active = response below about 74% or above about 130%; inactive = in between;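 note: Galphao activated as the GDP aluminium fluoride complex binding bead-coupled RGS16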
RGS4-Gao confirm = confirmation of regulators of human RGS4-Galphao interaction. binding response (% of control), % at 10 µM. shares compounds with RGS16-Gao HTS. RGS4-Galphao binding, multiplexed bead flow cytometry; actives lie on both sides. 1,700 tested, 4% active. AID 1840; in the data active = binding response below about 74% or above about 130%; inactive = in between
RGS19-Gao single = confirmation of regulators of human RGS19-Galphao interaction | shares compounds with RGS16-Gao HTS | bead-based flow cytometry RGS19-Galphao binding; actives lie on both sides | response (percent of control binding), % at 10 µM | 1,700 tested, 5% active; in the data active = response below about 50% or above about 160%; inactive = in between;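 note: 100% = no compound control and 0% = blank background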
An asterisk follows results filed as active; ? = inconclusive; nt = no result given; + = active, no number; [ ] = remark or other dose. Unless noted, the rule behind the calls is not given here.

SMILES	RGS8-Gao	RGS4-Gao reg	RGS7-Gao	RGS16-Gao HTS	Avidin bead fluor	GSH fluor	Biotin-avidin	RGS8-Gao single	RGS7-Gao confirm	RGS16-Gao conf	RGS4-Gao confirm	RGS19-Gao single	others
Cn1c(=O)[nH]c(=O)c2c1nc1n2CC(COc2ccc3ccccc3c2)O1 (stereo unspecified)	101	95	?	97	7	nt	nt	nt	nt	nt	nt	nt
Cc1cccc(C)c1NC(=O)C(NC(=O)CN1C(=O)c2ccccc2C1=O)c1ccccc1 (stereo unspecified)	101	97	93	97	7	19	nt	nt	nt	nt	nt	nt
Cc1cccc(N2CCN(C(=O)Cn3sc4nc(C)cc(C)c4c3=O)CC2C)c1 (stereo unspecified)	72	94	104	22*	3	16	2	63*	121	12*	99	2.5*	RGS-Gao=94*
CCc1c(C)sc(NC(=O)c2cccs2)c1C(=O)OC(C)C	101	100	100	99	11	28	nt	nt	nt	nt	nt	nt
CC(=O)Nc1ccc(OC(=O)c2cc3cc(Br)cc(Br)c3oc2=O)cc1	80	91	81	19*	4	8	-2	100	88	96	92	96	RGS-Gao=91*
O=C(Nc1cccc2ncccc12)c1ccc(Br)c([N+](=O)[O-])c1	150*[activator]	120	121	246	13	10	1	104	101	101	104	102	RGS-Gao=120*
COc1ccccc1N1CCN(S(=O)(=O)c2ccc3c4c(cccc24)C(=O)N3)CC1	108	118	114	117	20	14	nt	nt	nt	nt	nt	nt
CC1CN(S(=O)(=O)c2ccc(C(=O)Nc3nnc(-c4ccccn4)o3)cc2)CC(C)O1 (stereo unspecified)	12*	15*	-18*	9.5*	-2	11	-2	101	101	100	100	114
COc1ccc(C(=O)NNC(=O)CSc2nnc(-c3cccnc3)o2)cc1	100	99	101	105	13	15	nt	nt	nt	nt	nt	nt
CCOP(=O)(OCC)C(Nc1ccc(F)cc1)c1ccccc1 (stereo unspecified)	nt	149	nt	nt	nt	nt	1	100	94	99	99	94
CCCCOc1ccc(N=Cc2cccs2)cc1	80	92	97	44	1	6	nt	nt	nt	nt	nt	nt
COc1ccc(OCC(=O)N2CCN(S(=O)(=O)c3ccc(Cl)cc3)CC2)cc1	152*[activator]	116	111	388	6	3	-2	102	100	100	100	103	RGS-Gao=116*
CN(C)CCCNC(=O)c1ccc(/C=N/O)nc1	12*	6.1*	-11*	9.7*	0	13	-1	102	105	101	102	99
O=C(COc1ccc(S(=O)(=O)Nc2ccccc2)cc1)N1CCOCC1	94	94	93	86	11	45	nt	nt	nt	nt	nt	nt
Cc1ccc(C(=O)NCC(=O)OCC(=O)c2ccc3c(c2)NC(=O)CO3)cc1C	100	102	99	96	10	12	nt	nt	nt	nt	nt	nt
Cc1ccc(C(C)NC(=O)C2CCCO2)cc1C (stereo unspecified)	nt	nt	nt	nt	nt	19	0	98	103	100	100	87
Cc1ccc(SCCNC(=O)/C=C/c2ccc([N+](=O)[O-])cc2)cc1	135	113	112	280*[activator]	17	9	-1	100	103	102	102	95	RGS-Gao=113*
CC(C)C1Oc2cc3oc(=O)ccc3cc2C1=O (stereo unspecified)	57*	56	50	5.7*	4	23	-1	107	105	106	103	98	RGS-Gao=56*
Cn1cccc1/C=C1\SC(=S)N(NC(=O)c2ccccc2O)C1=O	101	99	?	91	9	nt	nt	nt	nt	nt	nt	nt
Cc1ccc(N(CCC#N)C(=O)CCl)cc1C	80	95	92	21*	9	7	0	101	102	103	104	107	RGS-Gao=95*
COc1ccccc1/C=C/C(=O)c1c2c(c(C)[nH]c1=O)CCCC2	101	101	103	107	14	33	nt	nt	nt	nt	nt	nt
CC1(C)SC(=S)N(/N=C/c2ccccc2)C1N(O)C(=O)Nc1ccc([N+](=O)[O-])cc1 (stereo unspecified)	99	102	100	104	15	30	nt	nt	nt	nt	nt	nt
COc1ccccc1-c1cc(C(F)(F)F)nc(S(=O)(=O)CCCC(=O)NC(C)C)n1	100	90	102	95	19	5	nt	nt	nt	nt	nt	nt
CC(C)Cc1nnc(NC(=O)CSc2ccccn2)s1	nt	nt	nt	nt	nt	39	0	102	97	102	99	105
Cc1ccc(-c2nc3cccnc3s2)cc1NS(=O)(=O)c1ccc2c(c1)CCCC2	46*	28*	32*	29	2	16	0	104	102	103	104	107
SMILES	RGS8-Gao	RGS4-Gao reg	RGS7-Gao	RGS16-Gao HTS	Avidin bead fluor	GSH fluor	Biotin-avidin	RGS8-Gao single	RGS7-Gao confirm	RGS16-Gao conf	RGS4-Gao confirm	RGS19-Gao single	others
CCCCN1C(=O)/C(=C/C=C2\Oc3ccccc3N2CC)SC1=S	103	102	108	107	12	16	nt	nt	nt	nt	nt	nt
CCSC1=N/C(=C\c2ccc3c(c2)OCO3)C(=O)S1	95	96	93	95	21	12	nt	nt	nt	nt	nt	nt
CC(CN1CCCCC1)C(=O)NNC(=O)C12CC3CC(CC(C3)C1)C2 (stereo unspecified)	102	103	105	103	24	21	nt	nt	nt	nt	nt	nt
CCn1c(SCC(=O)N/N=C(/C)c2ccncc2)nc2ccccc21	99	103	?	98	9	nt	nt	nt	nt	nt	nt	nt
COc1cc(OC)cc(-c2n[nH]c(=S)n2-c2ccc3c(c2)OCO3)c1	81	101	104	21*	1	15	3	97	105	97	104	88	RGS-Gao=101*
CCOC(=O)C1(Cc2cccc(Cl)c2)CCCN(C(=O)C2CC2)C1 (stereo unspecified)	100	98	104	100	3	10	nt	nt	nt	nt	nt	nt

Screening results as filed in PubChem BioAssay.
